The supplement of paper PMC12669032
A number with no mark means an inactive call.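 How the source made its calls: active = AUC reduced over 20% with Padj below 0.05 in at least 2 of 3 replicates; inactive = otherwise.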

Tests used:
Assay in all cases: growth AUC relative to DMSO control (median of replicates) (fraction); higher = more growth (less inhibition), active = hit call of the paper
Conditions in all cases: 20 µM; 24 h
Akkermansia muciniphila = tested on: Akkermansia muciniphila
Summary of the method: (§1)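 In round-bottom 96-well plates sealed with pierced gas-permeable seals, gut bacterial monocultures in mGAM were grown anaerobically at 37 °C from OD600 0.05 with 20 µM compound (1% DMSO). OD600 readings were taken hourly for 24 h, and the minimum OD was set to 0. Area under the growth curve was then normalised to the plate median of solvent-only wells, or to row and column medians on the industrial chemical plate. The value given is the median of three biological replicates grown on separate days.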

Bacteroides caccae = tested on: Bacteroides caccae
Summary of the method: as §1

Bacteroides clarus = tested on: Bacteroides clarus
Summary of the method: as §1

Bacteroides dorei = tested on: Bacteroides dorei
Summary of the method: as §1

Bacteroides stercoris = tested on: Bacteroides stercoris
Summary of the method: as §1

[1] = tested on: Bacteroides thetaiotaomicron
Summary of the method: as §1

Bacteroides uniformis = tested on: Bacteroides uniformis
Summary of the method: as §1

[2] = tested on: Bifidobacterium longum subsp. longum
Summary of the method: as §1

Clostridium difficile = tested on: Clostridium difficile
Summary of the method: as §1

Collinsella aerofaciens = tested on: Collinsella aerofaciens
Summary of the method: as §1

Coprococcus comes = tested on: Coprococcus comes
Summary of the method: as §1

Escherichia coli ED1a = tested on: Escherichia coli ED1a
Summary of the method: as §1

Escherichia coli IAI1 = tested on: Escherichia coli IAI1
Summary of the method: as §1

Eubacterium rectale = tested on: Eubacterium rectale
Summary of the method: as §1

[3] = tested on: Fusobacterium nucleatum subsp. animalis
Summary of the method: as §1

Lactobacillus gasseri = tested on: Lactobacillus gasseri
Summary of the method: as §1

Lactobacillus paracasei = tested on: Lactobacillus paracasei
Summary of the method: as §1

Odoribacter splanchnicus = tested on: Odoribacter splanchnicus
Summary of the method: as §1

[4] = tested on: Parabacteroides distasonis
Summary of the method: as §1

Parabacteroides merdae = tested on: Parabacteroides merdae
Summary of the method: as §1

Structure (SMILES) | growth AUC (Akkermansia muciniphila) | growth AUC (Bacteroides caccae) | growth AUC (Bacteroides clarus) | growth AUC (Bacteroides dorei) | growth AUC (Bacteroides stercoris) | growth AUC [1] | growth AUC (Bacteroides uniformis) | growth AUC [2] | growth AUC (Clostridium difficile) | growth AUC (Collinsella aerofaciens) | growth AUC (Coprococcus comes) | growth AUC (Escherichia coli ED1a) | growth AUC (Escherichia coli IAI1) | growth AUC (Eubacterium rectale) | growth AUC [3] | growth AUC (Lactobacillus gasseri) | growth AUC (Lactobacillus paracasei) | growth AUC (Odoribacter splanchnicus) | growth AUC [4] | growth AUC (Parabacteroides merdae)
C#CC(C)(C)NC(=O)c1cc(Cl)cc(Cl)c1 | 1.06 | 0.964 | 0.949 | 0.956 | 0.88 | 0.932 | 0.96 | 0.987 | 0.948 | 0.936 | 1 | 0.984 | 0.963 | 1.04 | 0.95 | 0.91 | 1.03 | 1.06 | 1.01 | 1.01
CCNP(=S)(OC)O/C(C)=C/C(=O)OC(C)C (stereo not given) | 0.983 | 0.966 | 0.957 | 0.998 | 1 | 0.953 | 0.993 | 0.983 | 0.986 | 1.01 | 0.987 | 1 | 0.951 | 1.13 | 0.981 | 0.968 | 0.994 | 0.956 | 0.991 | 0.963
CC(C)(C)[C@@H](O)[C@H](Oc1ccc(Cl)cc1)n1cncn1 | 1.06 | 0.904 | 1.02 | 0.953 | 1.25 | 0.948 | 0.975 | 0.998 | 1 | 0.988 | 0.974 | 0.977 | 0.999 | 1.08 | 1.05 | 1.08 | 1.09 | 0.833 | 0.972 | 1.01
CNC(=O)O/N=C(\C)C(C)S(C)=O (stereo not given) | 0.963 | 0.997 | 0.976 | 0.996 | 1 | 0.983 | 0.997 | 0.996 | 1 | 0.995 | 1.01 | 1.02 | 0.987 | 0.914 | 1.02 | 0.881 | 1.02 | 1.04 | 1.05 | 1.02
O=S1OCC2C(CO1)C1(Cl)C(Cl)=C(Cl)C2(Cl)C1(Cl)Cl (stereo not given) | 1.08 | 1 | 0.962 | 0.999 | 0.779 | 0.976 | 0.874 | 1.04 | 0.992 | 0.971 | 1.03 | 1.02 | 1.04 | 1.08 | 1.13 | 0.763 | 1.05 | 1.03 | 1.1 | 0.951
CCCCOC(=O)[C@@H](C)Oc1ccc(Oc2ccc(C#N)cc2F)cc1 | 1.1 | 0.973 | 1 | 0.969 | 0.973 | 0.954 | 0.975 | 0.984 | 0.981 | 0.984 | 1.01 | 1 | 0.966 | 1.11 | 1.01 | 0.87 | 0.939 | 1 | 0.704 (active) | 0.971
CCCC(Cn1cncn1)c1ccc(Cl)cc1Cl (stereo not given) | 1.01 | 0.936 | 0.987 | 0.977 | 1.2 | 0.949 | 0.941 | 1.07 | 0.911 | 0.992 | 0.919 | 0.997 | 1.03 | 0.73 (active) | 1.05 | 1.05 | 0.987 | 0.962 | 0.991 | 0.969
Clc1ccc(C2(Cn3cncn3)OCCO2)c(Cl)c1 | 1.03 | 0.932 | 0.984 | 0.934 | 0.815 | 0.916 | 0.985 | 1.01 | 0.956 | 0.913 | 0.966 | 0.98 | 0.979 | 1.03 | 0.988 | 0.937 | 0.946 | 0.923 | 1.01 | 0.954
Clc1ccc(C(c2ccc(Cl)cc2)C(Cl)Cl)cc1 | 1.03 | 0.927 | 0.899 | 0.888 | 0.662 (active) | 0.933 | 0.984 | 1.06 | 1.03 | 0.873 | 1.01 | 1.02 | 0.984 | 1.01 | 1.07 | 0.956 | 0.994 | 0.951 | 1.02 | 0.918
O=[N+]([O-])c1ccccc1 | 1.11 | 1.01 | 1.02 | 0.97 | 1.13 | 1.03 | 1 | 1.06 | 1.01 | 0.951 | 1.03 | 1.01 | 1.01 | 1.07 | 1.07 | 1 | 0.994 | 1.08 | 1.03 | 1.03
Clc1ccc(Cl)cc1 | 1.01 | 0.991 | 0.989 | 0.899 | 1.08 | 1.01 | 1.01 | 1.07 | 0.987 | 0.972 | 0.985 | 1 | 1 | 1.05 | 1.1 | 0.981 | 0.936 | 1.03 | 0.999 | 1.02
COc1nc(NC(C)C)nc(NC(C)C)n1 | 1.01 | 1.04 | 0.993 | 0.994 | 0.979 | 1.02 | 1.02 | 1.02 | 0.98 | 0.995 | 1.01 | 1.01 | 1.02 | 0.97 | 0.885 | 0.984 | 1.01 | 1.03 | 1.03 | 1.02
COC(=O)C(C)N(C(=O)c1ccco1)c1c(C)cccc1C (stereo not given) | 1.07 | 0.872 | 0.984 | 0.85 | 0.985 | 0.727 (active) | 0.88 | 1.1 | 0.941 | 0.913 | 0.96 | 0.971 | 0.981 | 1.06 | 1.04 | 0.86 | 1.06 | 0.938 | 1 | 0.918
CNC(=O)N(C)c1nnc(C(C)(C)C)s1 | 0.742 | 1.02 | 0.97 | 1.05 | 1 | 0.993 | 1.01 | 0.925 | 1 | 1.04 | 0.995 | 0.99 | 0.945 | 0.931 | 0.969 | 1.16 | 0.941 | 0.963 | 0.973 | 1
O=c1oc2ccccc2c(O)c1C1CCCc2ccccc21 (stereo not given) | 1.15 | 0.938 | 0.916 | 0.926 | 1.09 | 0.796 (active) | 0.701 (active) | 1.09 | 1.02 | 1 | 0.966 | 1.04 | 1.04 | 1.08 | 1.05 | 1 | 0.894 | 0.959 | 0.805 | 0.994
CC(Oc1cc(Cl)c(Cl)cc1Cl)C(=O)O (stereo not given) | 0.958 | 1 | 0.949 | 0.979 | 0.973 | 0.99 | 0.987 | 0.787 | 1.02 | 1.01 | 0.987 | 0.978 | 0.953 | 0.964 | 0.889 | 1.04 | 1 | 1.02 | 0.955 | 0.986
O=C1OCC2C1C1(Cl)C(Cl)=C(Cl)C2(Cl)C1(Cl)Cl (stereo not given) | 1.09 | 0.965 | 0.991 | 0.987 | 0.871 | 1.04 | 1.01 | 1.06 | 0.987 | 0.926 | 1.01 | 0.979 | 1.01 | 1.07 | 0.925 | 0.927 | 0.991 | 1.09 | 1.07 | 0.987
